# Unmarked numbers belong to inactive results. Inconclusive results are not listed. Calls of active or inactive are those of the source. Unless noted, the call rests on the fitted dose curve; in most records, active means well fitted curve in the direction sought with a large enough effect; inconclusive means small, poorly fitted or top-dose-only effect, or another doubt; inactive means no such curve, though single readings can be large; an effect the other way counts as inactive or inconclusive. Where a SMILES comes first, the peptide text is derived from it. [ ]: non-standard residue; d: D form. pGlu = O=C1CC[C@@H](C(=O)O)N1
# System: not listed separately
# Test: qHTS assay for measurement of the activity of small molecule inhibitors on Zika virus induced Caspase-3 activity in human iPSC derived neural progenitor cells (hNPCs) (AID 1224857); further: % of control where 0% means no effect; nearly all actives have a fitted effect of over 65% in size
# Conditions: hNPCs ZIKV-induced caspase-3/7, Caspase-Glo luminescence, 6 h; series mostly up to 45.7 µM; activity change, negative = inhibition: at the top concentration
# Outline: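 Values are percent inhibition of virus-induced caspase-3/7 signal, scaled between uninfected cells and ZIKV-infected cells. Infection used 2 FFU/cell for 6 h after 1 h compound exposure.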
row,SMILES,"activity change, negative = inhibition"
1,Cc1ccc(/C=N/n2c(-c3ccccc3)csc2=S)cc1,7.17%
2,Cc1ccc(-c2ccccc2C#N)cc1,17.6%
3,CC(=O)Oc1ccc(C2(c3ccc(OC(C)=O)cc3)Oc3ccccc3NC2=O)cc1,-1.35%
4,Cc1c(N)cccc1C(F)(F)F,7.86%
5,O=C(c1ccco1)N1CCNCC1,16.5%
6,Cc1cc(OCCOCC[N+](C)(C)Cc2ccccc2)ccc1C(C)(C)CC(C)(C)C,2.38%
7,Nc1ncnc2c1ncn2Cc1c(F)cccc1Cl,-3.64%
8,CCN(CC)CC(=O)OCC(=O)[C@@]1(O)CC[C@H]2[C@@H]3CCC4=CC(=O)CC[C@]4(C)[C@H]3[C@@H](O)C[C@@]21C,-6.38%
9,CC(=O)N(CC(=O)N(C)C)c1ccccc1,-7.08%
10,C#Cc1ccc(-c2ccccc2F)cc1,-2.8%
11,CCCCCN(CCCOC)C(=O)C(CCC(=O)O)NC(=O)c1ccc(Cl)c(Cl)c1 (stereo not drawn),-6.93%
12,COc1ccc2c(c1)c(CC(=O)OC/C=C(\C)CC/C=C(\C)CCC=C(C)C)c(C)n2C(=O)c1ccc(Cl)cc1,-5.98%
13,COc1ccc(-n2nc(CCC(=O)N(C)O)cc2-c2ccc(Cl)cc2)cc1,-3.78%
14,CC(C)OP(=O)(CP(=O)(OC(C)C)OC(C)C)OC(C)C,-5.42%
15,N#Cc1cc(NC(=O)C(=O)O)c(Cl)c(NC(=O)C(=O)O)c1,9.61%
16,CN1C(CSCC(F)(F)F)Nc2cc(Cl)c(S(N)(=O)=O)cc2S1(=O)=O (stereo not drawn),3.48%
17,CN1C(=O)c2ccccc2C1=O,-6.61% [at 92.8 µM]
18,CN1N=C(C(N)=O)CCC1=O,1.55%
19,C=CCNc1nc(NCC=C)nc(N2CCN(C(c3ccc(F)cc3)c3ccc(F)cc3)CC2)n1,5.66%

# System: not listed separately
# Test: qHTS assay for measurement of the activity of small molecule inhibitors on Zika virus induced Caspase-3 activity in human astrocytoma cells (AID 1224859);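 further: plate controls were ZIKV-infected untreated cells for no effect and uninfected cells for full effect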
# Conditions: SNB-19 ZIKV-induced caspase-3/7, luminescence, 6 h; series mostly up to 45.7 µM; activity change, negative = inhibition: at the top concentration
# Outline: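 Compound added 1 h pre-infection; ZIKV 2 FFU/cell on SNB-19 cells, 6 h, 37 C/5% CO2. Caspase-Glo 3/7 luminescence; values as % inhibition of ZIKV-induced caspase activity.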
row,SMILES,"activity change, negative = inhibition [%]"
1,COC(=O)C1=CO[C@@H](O)[C@@H]2C(CO)=CC[C@H]12,32.9
2,N[C@@H](Cn1ccc(=O)c(O)c1)C(=O)O,-6.44
3,CN(C)c1cc2c(Nc3ccc4c(cnn4Cc4ccccc4)c3)ncnc2cn1,27.1

# System: not listed separately
# Test: P-glycoprotein substrates identified in KB-8-5-11 adenocarcinoma cell line, qHTS therapeutic library screen (AID 1346987); further: nearly all actives have a fitted effect of over 65% in size; on activity change, negative = cytotoxicity: on the % scale 0 is the no-effect control and ±100 the full control effect
# Conditions: KB-8-5-11 (P-gp overexpressing) viability, CellTiter-Glo, 72 h; series mostly up to 44.5 µM; activity change, negative = cytotoxicity: at the top concentration; outcome: at the top concentration
# Outline: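 Compounds are pinned in dose-response onto KB-8-5-11 cells (500 cells/well, colchicine-free medium) and left 72 h at 37 degree C. CellTiter-Glo luminescence then yields AC50 values.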
SMILES,"activity change, negative = cytotoxicity",outcome
COC(=O)C1=CO[C@@H](O)[C@@H]2C(CO)=CC[C@H]12,-14.6%,
C[N+]1(CC2COC(c3ccccc3)(c3ccccc3)O2)CCCCC1 (stereo not drawn),-2.39% [at 17.3 µM],
N[C@@H](Cn1ccc(=O)c(O)c1)C(=O)O,,inactive [at 5.11 µM]
Cc1cc(OCCOCC[N+](C)(C)Cc2ccccc2)ccc1C(C)(C)CC(C)(C)C,-8.98%,
CN1C(CSCC(F)(F)F)Nc2cc(Cl)c(S(N)(=O)=O)cc2S1(=O)=O (stereo not drawn),0.353%,
CN1C(=O)c2ccccc2C1=O,4.43% [at 93.4 µM],

# Molecular target: Atrial natriuretic peptide receptor 2 (Homo sapiens) (UniProt P20594)
# Sequence (P20594 whole entry, looked up): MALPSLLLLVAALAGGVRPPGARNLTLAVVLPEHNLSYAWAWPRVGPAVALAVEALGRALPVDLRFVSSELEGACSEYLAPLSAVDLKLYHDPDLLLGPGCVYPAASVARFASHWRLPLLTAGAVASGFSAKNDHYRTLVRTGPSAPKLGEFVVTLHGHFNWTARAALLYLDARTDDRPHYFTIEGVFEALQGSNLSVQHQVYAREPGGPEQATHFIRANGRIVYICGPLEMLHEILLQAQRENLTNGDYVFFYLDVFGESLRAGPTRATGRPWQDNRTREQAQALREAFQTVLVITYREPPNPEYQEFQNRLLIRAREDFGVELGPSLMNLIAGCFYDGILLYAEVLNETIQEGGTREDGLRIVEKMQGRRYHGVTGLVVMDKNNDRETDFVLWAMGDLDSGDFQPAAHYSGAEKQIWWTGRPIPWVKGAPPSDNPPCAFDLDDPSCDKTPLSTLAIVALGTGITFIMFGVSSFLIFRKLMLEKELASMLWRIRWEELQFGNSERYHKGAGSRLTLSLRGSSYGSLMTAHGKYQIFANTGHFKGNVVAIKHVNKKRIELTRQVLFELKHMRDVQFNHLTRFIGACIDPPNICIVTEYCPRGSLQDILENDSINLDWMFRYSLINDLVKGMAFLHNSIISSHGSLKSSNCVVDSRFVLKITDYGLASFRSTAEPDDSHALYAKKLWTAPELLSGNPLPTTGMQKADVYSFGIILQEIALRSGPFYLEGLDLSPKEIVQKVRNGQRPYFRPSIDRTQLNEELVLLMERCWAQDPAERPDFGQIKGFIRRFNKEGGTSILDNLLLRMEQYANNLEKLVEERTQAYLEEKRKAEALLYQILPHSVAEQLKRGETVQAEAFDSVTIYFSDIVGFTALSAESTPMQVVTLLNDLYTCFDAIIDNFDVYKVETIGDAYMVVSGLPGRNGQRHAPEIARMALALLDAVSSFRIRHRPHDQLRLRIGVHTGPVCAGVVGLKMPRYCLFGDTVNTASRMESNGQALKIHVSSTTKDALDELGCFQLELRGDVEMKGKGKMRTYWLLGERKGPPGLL
# Test: Natriuretic polypeptide receptor (hNpr2) antagonism - Pilot subtype selectivity assay (AID 1347050; calls by dose curve; further: on the % scale 0 is the no-effect control and ±100 the full control effect)
# Conditions: NPR2-expressing cells, cGMP antagonist-mode read-out; series mostly up to 38.3 µM; activity change, negative = inhibition: at the top concentration
# Outline: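 Antagonist mode: compounds (LOPAC1280, seven 1:5 dilutions) added 30 min before 1 nM hNppC stimulation of hNpr2-HEK293 cGMP-sensor cells; luminescence read before and 20 min after agonist at ambient temperature.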
row,SMILES,"activity change, negative = inhibition [%]"
1,COC(=O)C1=CO[C@@H](O)[C@@H]2C(CO)=CC[C@H]12,6.72
2,N[C@@H](Cn1ccc(=O)c(O)c1)C(=O)O,-0.339
3,CN(C)c1cc2c(Nc3ccc4c(cnn4Cc4ccccc4)c3)ncnc2cn1,-0.9

# System: not listed separately
# Test: NS1 protein of Zika virus - qHTS assay to identify small molecule inhibitors in human HEK 293 cells (AID 1347053);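 further: plate controls were infected untreated cells for no effect and uninfected cells for full effect; nearly all actives have a fitted effect of over 55% in size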
# Conditions: HEK293 ZIKV MR766 infection, NS1 TR-FRET, 24 h; series mostly up to 46.1 µM; activity change, negative = inhibition: at the top concentration
# Outline: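 TR-FRET signal from two anti-ZIKV NS1 antibodies quantified NS1 in HEK 293 cells 24 h after MR766 infection at MOI = 0.5; compounds were added 1 h before virus. Uninfected cells and infected cells defined the NS1 normalization range.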
row,SMILES,"activity change, negative = inhibition"
1,Cc1ccc(C(C)OC(=O)C2(C)CCC(C(=O)O)C2(C)C)cc1 (stereo not drawn),-0.153%
2,Cc1cc(O)c2c(O)c3c(O)cccc3cc2c1,0.912%
3,O=C(CCCl)NCc1ccccc1,3.42%
4,CCCCCCn1c(=O)c2c(ncn2C)n(C)c1=O,11.9%
5,O=c1[nH]c2ccccc2c(=O)n1CCCl,-18.6%
6,COC(=O)C1=CO[C@@H](O)[C@@H]2C(CO)=CC[C@H]12,62.9%
7,CCc1cccc2c(CCO)c[nH]c12,-3.15%
8,C#CC(C)(CC)OC(=O)c1ccccc1C(=O)O (stereo not drawn),0.857%
9,C[N+]1(CC2COC(c3ccccc3)(c3ccccc3)O2)CCCCC1 (stereo not drawn),-5.54% [at 20.1 µM]
10,[O-][n+]1cccc(/C(Cl)=N/OC[C@@H](O)CN2CCCCC2)c1,-3.43%
11,C[C@H]1C[C@H]2[C@@H]3CCC4=CC(=O)C=C[C@]4(C)[C@H]3C(=O)C[C@]2(C)[C@@]1(O)C(=O)CO,-6.22%
12,CCNC(=O)[C@@H]1CCCN1C(=O)[C@H](CCCN=C(N)N)NC(=O)[C@H](CC(C)C)NC(=O)CNC(=O)[C@H](Cc1ccc(O)cc1)NC(=O)[C@H](CO)NC(=O)[C@H](Cc1c[nH]c2ccccc12)NC(=O)[C@H](Cc1cnc[nH]1)NC(=O)[C@@H]1CCC(=O)N1 ([pGlu]HWSYGLRP-NHEt),-8.28%
13,CC(=O)N[C@@H](CO)C(=O)N[C@@H](CC(=O)O)C(=O)N[C@@H](CCCCN)C(=O)N1CCC[C@H]1C(=O)O (Ac-SDKP-OH),4.41%
14,Cc1cc(CCCOc2c(C)cc(-c3noc(C(F)(F)F)n3)cc2C)on1,-1.52%
15,Nc1ccc(C(=O)N2CC3CC(CN(Cc4ccccc4)C3)C2)cc1,-2.1%
16,Cc1ccc(/C=N/n2c(-c3ccccc3)csc2=S)cc1,-1.02%

row,SMILES,"activity change, negative = inhibition"
1,Cc1ccc(-c2ccccc2C#N)cc1,-1.39%
2,CC(=O)Oc1ccc(C2(c3ccc(OC(C)=O)cc3)Oc3ccccc3NC2=O)cc1,13.9%
3,Cc1c(N)cccc1C(F)(F)F,-1.35%
4,O=C(c1ccco1)N1CCNCC1,-2.12%
5,Nc1ncnc2c1ncn2Cc1c(F)cccc1Cl,0.525%
6,CCN(CC)CC(=O)OCC(=O)[C@@]1(O)CC[C@H]2[C@@H]3CCC4=CC(=O)CC[C@]4(C)[C@H]3[C@@H](O)C[C@@]21C,-1.77%
7,CN(C)c1cc2c(Nc3ccc4c(cnn4Cc4ccccc4)c3)ncnc2cn1,21.3%
8,CC(=O)N(CC(=O)N(C)C)c1ccccc1,-6.3%
9,C#Cc1ccc(-c2ccccc2F)cc1,-1.92%
10,CCCCCN(CCCOC)C(=O)C(CCC(=O)O)NC(=O)c1ccc(Cl)c(Cl)c1 (stereo not drawn),4.21%
11,COc1ccc2c(c1)c(CC(=O)OC/C=C(\C)CC/C=C(\C)CCC=C(C)C)c(C)n2C(=O)c1ccc(Cl)cc1,6.99%
12,COc1ccc(-n2nc(CCC(=O)N(C)O)cc2-c2ccc(Cl)cc2)cc1,11.1%
13,CC(C)OP(=O)(CP(=O)(OC(C)C)OC(C)C)OC(C)C,-3.48%
14,CN1C(CSCC(F)(F)F)Nc2cc(Cl)c(S(N)(=O)=O)cc2S1(=O)=O (stereo not drawn),-1.92%
15,CN1C(=O)c2ccccc2C1=O,-2.48% [at 92.8 µM]
16,C=CCNc1nc(NCC=C)nc(N2CCN(C(c3ccc(F)cc3)c3ccc(F)cc3)CC2)n1,13%

# Source: PubChem BioAssay (NCATS)
